Activity calls are given as the source filed them.

Test [1] relates to Wnt5a (protein binding on small-molecule microarray). The experiment in a line: small molecules binding Wnt5a protein – biophysical, small-molecule microarray, 635/667 nm fluorescence, primary screen (AID 1142).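 Also: fluorescence read at 667 nm with signal to noise per printed feature.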 As to conditions: 635 nm fluorescence, higher = more signal.
Test [2] in a line: ATP-based viability of Huh7 replicon cells – cell-based, CellTiter-Glo luminescence, basal, 48 h, cytotoxicity control for HCV replication inhibitor project, primary screen (AID 1143).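 Also: Huh7 hepatoma cells carrying a hepatitis C replication reporter with no stimulus; test concentration not given here.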 To be noted: higher = more signal, called active from +8 up or from −8 down.
Test [3] in a line: basal CRE-LacZ reporter activity in PC12 – cell-based, unstimulated, primary screen (AID 1145). To be noted: no forskolin, luminescence, 4.5 h, higher = more signal, called active from +8 up or from −8 down.
A short description of test [4]: forskolin-driven CRE-LacZ activity in PC12 – cell-based, CRE-LacZ reporter, forskolin-stimulated, primary screen (AID 1146).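 Also: PC12 cells with 6xCRE LacZ reporter stimulated by forskolin 10 µM; beta-galactosidase reporter signal reflecting CREB driven transcription.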 As to conditions: luminescence, 4.5 h, higher = more signal, called active from +8 up or from −8 down.
Test [5] deals with Streptavidin (Streptomyces avidinii) (UniProt P22629). The experiment in a line: compounds binding control protein streptavidin – biophysical, small-molecule microarray, 635/667 nm fluorescence, artefact control for SMM compound annotation, primary screen (AID 1147).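 Also: signal reflects streptavidin binding to arrayed compounds as a control protein.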 As to conditions: higher = more signal.
Streptavidin (Streptomyces avidinii), sequence (P22629 whole entry, looked up): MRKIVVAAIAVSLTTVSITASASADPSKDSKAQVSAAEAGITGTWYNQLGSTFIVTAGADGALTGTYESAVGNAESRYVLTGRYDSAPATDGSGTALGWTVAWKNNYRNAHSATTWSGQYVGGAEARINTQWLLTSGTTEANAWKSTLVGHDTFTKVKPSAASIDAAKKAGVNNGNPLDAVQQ
A short description of test [6]: probe aInhba binding on compound microarray – biochemical, small-molecule microarray, 635/667 nm fluorescence, primary screen (AID 1148).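 Also: score merges 667nm spot fluorescence with signal-to-noise for antibody binding to printed compounds.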 As to conditions: higher = more signal.
In test [7] the target is Torsin-1A (Homo sapiens) (UniProt O14656). The experiment in a line: TOR1A wild-type binding on microarray – cell lysate, small-molecule microarray, lysate, 635/667 nm, primary screen (AID 1149). To be noted: COS7 hTOR1A-WT lysate, 635 nm fluorescence, higher = more signal.
Torsin-1A (Homo sapiens), sequence (O14656 whole entry, looked up): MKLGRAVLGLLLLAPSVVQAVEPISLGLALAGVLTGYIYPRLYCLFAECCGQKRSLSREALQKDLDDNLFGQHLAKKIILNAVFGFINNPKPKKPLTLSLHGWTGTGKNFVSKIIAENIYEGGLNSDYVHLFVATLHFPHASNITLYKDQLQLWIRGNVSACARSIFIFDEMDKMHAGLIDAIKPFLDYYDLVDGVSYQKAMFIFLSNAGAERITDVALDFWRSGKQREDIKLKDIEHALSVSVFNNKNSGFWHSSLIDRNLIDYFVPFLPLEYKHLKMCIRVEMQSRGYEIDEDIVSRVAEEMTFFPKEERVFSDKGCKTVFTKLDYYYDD
For test [8] the target is unchanged. The experiment in a line: torsin A mutant lysate binding on microarrays – cell lysate, small-molecule microarray, COS7 lysate, 635/667 nm fluorescence, primary screen (AID 1150).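 Also: score pools 667 nm emission and signal to noise measuring lysate protein binding.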 As to conditions: COS7 hTOR1A mutant lysate, 635 nm fluorescence, higher = more signal.
Test [9] relates to Sonic hedgehog protein (Shh). The experiment in a line: Sonic hedgehog microarray binding compounds – biochemical, small-molecule microarray, 635/667 nm fluorescence, primary screen (AID 1151).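 Also: Shh protein binding to compounds spotted on small-molecule microarray slides; score combines spot fluorescence intensity with signal-to-noise across triplicate slides.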 To be noted: 635 nm fluorescence, higher = more signal.
Test [10] can be described thus: optical density shifts of acrAB sulA E. coli – strain DRC41, OD650, 48 h, E. coli filamentation inducer project, primary screen (AID 1152).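 Also: E. coli MC1000 strain DRC41 lacking acrAB efflux pump and sulA.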 As to conditions: higher = more signal, called active from +8 up or from −8 down.
Test [11] is described as follows: probe aLefty1 binding on compound microarray – biochemical, small-molecule microarray, 635/667 nm fluorescence, primary screen (AID 1153).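 Also: score merges spot fluorescence with signal-to-noise ratio from the scanned slide images.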 To be noted: higher = more signal.
Test [12] is described as follows: plasmodial surface anion channel blockers, osmotic lysis – cell-based, P. falciparum Indochina, OD700, 1 h, primary screen (AID 1154). To be noted: P. falciparum Indochina infected RBC osmotic lysis, higher = more signal, called active from +8 up or from −8 down.
Test [13] can be described thus: plasmodial surface anion channel blockers, osmotic lysis – cell-based, P. falciparum Indochina, OD700, 2 h, primary screen (AID 1155).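 Also: lysis reports solute entry through the parasite surface anion channel PSAC.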 To be noted: P. falciparum Indochina infected erythrocytes, higher = more signal, called active from +8 up or from −8 down.
Test [14] can be described thus: changes in parasitized red cell lysis, either direction – P. falciparum Indochina, OD700, 3 h, PSAC antagonist project, primary screen (AID 1156). As to conditions: P. falciparum-infected erythrocytes, osmotic lysis, higher = more signal, called active from +8 up or from −8 down.
Test [15] in a line: plasmodial surface anion channel blockers, osmotic lysis – cell-based, P. falciparum Indochina, OD700, 18 h, primary screen (AID 1157). To be noted: P. falciparum Indochina infected erythrocytes, osmotic lysis OD700, 18 h; higher = more signal, called active from +8 up or from −8 down.
Test [16] is described as follows: S6 kinase pathway phospho-S6 level changes – cell-based, A549, cytoblot, luminescence, serum-stimulated, primary screen (AID 1158).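 Also: serum-stimulated A549 lung adenocarcinoma cells; signal is phosphorylated S6 detected by cytoblot immunostaining with HRP secondary.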 To be noted: 5 h, higher = more signal.
The target of test [17] is NADPH oxidase 2 (Homo sapiens) (UniProt P04839). The experiment in a line: compounds shifting NOX2 Amplex Red fluorescence – cell-based, HEK293-NOX2, PMA-stimulated, NOX inhibitor project, primary screen (AID 1159). Also: test concentration not given here. As to conditions: 45 min, higher = more signal, called active from +8 up or from −8 down.
NADPH oxidase 2 (Homo sapiens), sequence (P04839 whole entry, looked up): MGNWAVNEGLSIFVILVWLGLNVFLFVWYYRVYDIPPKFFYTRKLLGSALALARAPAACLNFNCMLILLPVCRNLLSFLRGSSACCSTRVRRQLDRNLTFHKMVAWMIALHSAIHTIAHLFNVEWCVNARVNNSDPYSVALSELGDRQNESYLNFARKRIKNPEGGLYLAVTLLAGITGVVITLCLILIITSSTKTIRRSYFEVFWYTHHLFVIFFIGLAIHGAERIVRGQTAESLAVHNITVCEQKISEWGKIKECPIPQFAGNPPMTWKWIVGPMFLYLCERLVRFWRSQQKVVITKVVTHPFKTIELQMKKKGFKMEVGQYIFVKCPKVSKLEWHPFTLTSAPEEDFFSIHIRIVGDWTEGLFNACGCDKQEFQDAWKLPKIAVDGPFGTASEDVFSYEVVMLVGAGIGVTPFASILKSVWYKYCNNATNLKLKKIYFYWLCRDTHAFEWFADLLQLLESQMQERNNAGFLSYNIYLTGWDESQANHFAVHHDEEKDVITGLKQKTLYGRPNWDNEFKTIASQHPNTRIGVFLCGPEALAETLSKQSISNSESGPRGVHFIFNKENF
The target in test [18] is NADPH oxidase 4 (Homo sapiens) (UniProt Q9NPH5). The experiment in a line: compounds shifting NOX4 Amplex Red fluorescence – cell-based, HEK293-NOX4, tetracycline-induced, NOX inhibitor project, primary screen (AID 1160). To be noted: HEK293-NOX4, Amplex Red H2O2 fluorescence, 45 min; higher = more signal, called active from +8 up or from −8 down.
NADPH oxidase 4 (Homo sapiens), sequence (Q9NPH5 whole entry, looked up): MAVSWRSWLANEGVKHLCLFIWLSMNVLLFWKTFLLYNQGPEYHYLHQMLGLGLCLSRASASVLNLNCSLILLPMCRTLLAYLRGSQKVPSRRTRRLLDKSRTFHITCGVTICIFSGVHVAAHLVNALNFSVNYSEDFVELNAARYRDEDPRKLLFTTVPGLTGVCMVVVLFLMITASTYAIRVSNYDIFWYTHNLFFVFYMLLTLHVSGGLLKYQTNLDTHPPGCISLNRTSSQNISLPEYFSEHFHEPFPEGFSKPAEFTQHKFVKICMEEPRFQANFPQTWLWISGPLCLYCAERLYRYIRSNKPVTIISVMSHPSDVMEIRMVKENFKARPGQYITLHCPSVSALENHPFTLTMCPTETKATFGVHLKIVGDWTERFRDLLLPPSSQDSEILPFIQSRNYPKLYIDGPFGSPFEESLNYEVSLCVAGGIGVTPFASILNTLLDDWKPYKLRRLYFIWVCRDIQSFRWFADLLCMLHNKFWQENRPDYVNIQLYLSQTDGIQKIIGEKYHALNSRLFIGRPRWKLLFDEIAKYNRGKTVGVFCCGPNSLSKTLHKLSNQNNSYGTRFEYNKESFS
Test [19] has as its target NADPH oxidase 5 (Homo sapiens) (UniProt Q96PH1). The experiment in a line: compounds shifting NOX5 Amplex Red fluorescence – cell-based, HEK293-NOX5, NOX inhibitor project, primary screen (AID 1161). As to conditions: HEK293-NOX5, ionomycin, 45 min, higher = more signal.
The nature of test [20]: compound effects on lung adenocarcinoma cell viability – A549, calcein-AM fluorescence, 48 h, basal, profiling panel (AID 1162). Also: test concentration not given here. As to conditions: higher = more signal.

NADPH oxidase 5 (Homo sapiens), sequence (Q96PH1 whole entry, looked up): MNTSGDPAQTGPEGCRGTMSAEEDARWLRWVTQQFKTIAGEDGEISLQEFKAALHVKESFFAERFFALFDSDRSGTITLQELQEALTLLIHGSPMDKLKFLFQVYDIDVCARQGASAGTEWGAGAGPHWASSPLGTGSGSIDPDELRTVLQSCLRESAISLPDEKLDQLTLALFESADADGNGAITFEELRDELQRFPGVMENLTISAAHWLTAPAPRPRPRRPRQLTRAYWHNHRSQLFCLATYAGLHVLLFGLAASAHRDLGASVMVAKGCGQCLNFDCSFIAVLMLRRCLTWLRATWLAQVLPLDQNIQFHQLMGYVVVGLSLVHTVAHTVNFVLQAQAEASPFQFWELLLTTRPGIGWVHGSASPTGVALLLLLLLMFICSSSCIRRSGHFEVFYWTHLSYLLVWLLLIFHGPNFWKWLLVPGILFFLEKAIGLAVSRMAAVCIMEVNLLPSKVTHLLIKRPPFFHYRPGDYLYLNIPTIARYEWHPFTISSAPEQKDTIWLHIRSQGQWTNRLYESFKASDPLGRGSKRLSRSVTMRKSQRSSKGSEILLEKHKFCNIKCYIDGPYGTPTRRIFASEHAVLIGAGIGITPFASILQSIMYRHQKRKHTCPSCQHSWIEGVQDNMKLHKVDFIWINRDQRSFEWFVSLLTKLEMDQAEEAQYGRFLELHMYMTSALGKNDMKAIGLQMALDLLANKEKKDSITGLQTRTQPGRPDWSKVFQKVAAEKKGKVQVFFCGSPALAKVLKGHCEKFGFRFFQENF

For the compound `CC(C)(C)OC(=O)CC[C@@]12N=C(c3ccc(OCCCO)cc3)O[C@@H]1c1ccccc1CN(Cc1ccccc1)C2=O`, the composite z-score was 0.822 in test [1]; 0.197 in test [5]; 0.0756 in test [6]; 0.161 in the test with Torsin-1A (Homo sapiens) [7]; -0.0105 in the test with Torsin-1A (Homo sapiens) [8]; 1.04 in [9]. Further, in test [11], the composite z-score worked out at 0.33. In addition, the z-score was -4.74 (inactive) in test [2]; 0.344 (inactive) in test [3]; -2.32 (inactive) in test [4]; 0.71 (inactive) in test [10]; 28 (active) in test [12]; 25.8 (active) in test [13]. In addition, the z-score in test [14] is 2.02 (inactive); in test [15], 2.14 (inactive); in test [16], 0.302; in [17], 0.622 (inactive); in [18] it was -0.441 (inactive); in test [19], -1.44. Moreover, the z-score in test [20] was -0.633.

Take `CC(C)(C)OC(=O)CC[C@@]1(C(=O)N2CCOCC2)N=C(c2ccc(OCCCO)cc2)O[C@@H]1c1ccccc1`: the composite z-score in test [1] is 0.674; in test [5], 0.3; in test [6], 0.182; with Torsin-1A (Homo sapiens) [7], 1.38; in the test with Torsin-1A (Homo sapiens) [8] it was 1.46; in [9], -0.0953. The compound also showed a composite z-score in test [11] of 0.951. The z-score is -1.77 (inactive) in test [2]; 1.56 (inactive) in test [3]; -0.257 (inactive) in [4]; 1.79 (inactive) in [10]; 20.8 (active) in test [12]; 3.95 (inactive) in test [13]. Also, the z-score in test [14] is 0.794 (inactive); in test [15], -0.73 (inactive); in [16], 1.12; in test [17], -0.261 (inactive); in test [18], -0.961 (inactive); in test [19], -0.0438. Further, the z-score in test [20] is 0.343.

As to `CC(C)N1C(=O)c2ccccc2[C@@H](C(=O)NCc2ccccc2)[C@@H]1c1ccc(CO)cc1`, the composite z-score in test [1] is 0.0422; in test [5], -1.17; in [6], -0.206; with Torsin-1A (Homo sapiens) [7], 0.81; with Torsin-1A (Homo sapiens) [8] it was 0.436; in test [9], -0.49. The composite z-score in test [11] was -0.15. In addition, the z-score was -0.144 (inactive) in test [2]; 0.0279 (inactive) in test [3]; -0.659 (inactive) in test [4]; 1.12 (inactive) in test [10]; 2.59 (inactive) in [12]; 0.425 (inactive) in [13]. In addition, the z-score in [14] was 0.884 (inactive); in test [15], 0.818 (inactive); in test [16], 0.325; in test [17] it was -0.00885 (inactive); in test [18], 0.454 (inactive); in test [19], -0.101. For the same compound, the z-score in test [20] was 0.538.

`Cc1ccc(S[C@]2(C(=O)NC3CC3)CC(=O)N(Cc3ccccc3C(F)(F)F)[C@@H]2c2ccc(CO)cc2I)cc1`: the composite z-score in test [1] is 0.132; in [5] it was -0.297; in test [6], -0.0523; in the test with Torsin-1A (Homo sapiens) [7], -0.0139; in the test with Torsin-1A (Homo sapiens) [8], 0.231; in test [9], 0.385. Further, in [11], the composite z-score is 0.309. Also, the z-score is -2.54 (inactive) in test [2]; -0.114 (inactive) in [3]; -0.479 (inactive) in test [4]; 2.31 (inactive) in test [10]; 5.75 (inactive) in test [12]; -0.15 (inactive) in test [13]. The z-score in [14] is 0.693 (inactive); in [15], -1.31 (inactive); in test [16], 1.8; in test [17], 1.42 (inactive); in test [18], -2.36 (inactive); in test [19] it was 1.21. For the same compound, the z-score in [20] is 0.243.
